Data from PubChem BioAssay (NCI).
About 79,000 compounds went through this panel and 15% of them were active in at least one assay; those are over-represented in the sample as a whole. The source made the active and inactive calls. No stated cut-off is given here; in the data, active means growth inhibition above about 70%; inactive means the rest.

Key:
[1] = NCI Yeast Anticancer Drug Screen. Data for the rad52 strain (AID 147);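 further: 0% = growth of vehicle-treated control cultures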; conditions: S. cerevisiae rad52 mutant growth inhibition, hits give high values
Procedure, shortened: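 Genetically altered yeast (DNA damage repair defect) treated with compound; inhibition calculated relative to vehicle.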

[2] = NCI Yeast Anticancer Drug Screen. Data for the wt1 strain (AID 149);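 further: 0% = growth of vehicle-treated wt1 cultures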; conditions: S. cerevisiae wt1 strain (SPY 50644) growth inhibition, hits give high values
Procedure, shortened: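 wt1 strain grown with compound or vehicle; inhibition taken from the growth difference.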

[3] = NCI Yeast Anticancer Drug Screen. Data for the rad50EPP+ strain (AID 151);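 further: 0% = growth of vehicle-treated control cultures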; conditions: S. cerevisiae rad50 mutant strain, hits give high values
Procedure, shortened: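 Strain rad50EPP+; compound exposure; % growth inhibition vs vehicle.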

[4] = NCI Yeast Anticancer Drug Screen. Data for the rad50 strain (AID 155);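 further: 0% = growth of vehicle-only cultures of the same strain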; conditions: S. cerevisiae rad50 strain growth inhibition, hits give high values
Procedure, shortened: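 DNA repair mutant yeast, compound exposure, growth read-out; inhibition is taken relative to vehicle.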

[5] = NCI Yeast Anticancer Drug Screen. Data for the mec2-1 strain (AID 157); conditions: S. cerevisiae mec2-1 strain, hits give high values
Procedure, shortened: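 Cells of the genetically defined mec2-1 yeast strain are incubated with test compound. Inhibition of growth is calculated against vehicle-treated controls.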

[6] = NCI Yeast Anticancer Drug Screen. Data for the rad14 strain (AID 159);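 further: 0% = growth of vehicle-treated control cultures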; conditions: S. cerevisiae rad14 strain growth inhibition, hits give high values
Procedure, shortened: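 DNA repair-defective yeast, compound-exposed; % growth inhibition derived by comparison with vehicle-treated controls.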

[7] = NCI Yeast Anticancer Drug Screen. Data for the sgs1 mgt1 strain (AID 161);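 further: 0% = growth of cultures given vehicle only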; conditions: S. cerevisiae sgs1 mgt1 strain, hits give high values
Procedure, shortened: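 Test agents were incubated with a DNA-repair-mutant yeast strain. Growth was then read and compared against vehicle-treated controls.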

[8] = NCI Yeast Anticancer Drug Screen. Data for the CLN2oe strain (AID 163);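 further: 0% = growth of vehicle-only control cultures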; conditions: S. cerevisiae CLN2oe strain, hits give high values
Procedure, shortened: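 Strain altered in cell-cycle control, incubated with compound; growth compared to solvent-treated controls.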

[9] = NCI Yeast Anticancer Drug Screen. Data for the cln2 rad14 strain (AID 165);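 further: 0% = growth equal to vehicle treated cultures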; conditions: S. cerevisiae cln2 rad14 strain, hits give high values
Procedure, shortened: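 The screen exposed genetically defined yeast (cln2 rad14) to test compounds and scored growth inhibition relative to vehicle-treated controls.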

[10] = NCI Yeast Anticancer Drug Screen. Data for the bub3 strain (AID 167); conditions: S. cerevisiae bub3 mutant strain, hits give high values
Procedure, shortened: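 In this screen, a yeast mutant lacking normal mitotic checkpoint function is challenged with compound. Relative growth versus vehicle gives the inhibition value.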

[11] = NCI Yeast Anticancer Drug Screen. Data for the wt2 strain (AID 169);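 further: 0% = growth of vehicle-treated yeast cultures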; conditions: S. cerevisiae wt2 strain growth inhibition, hits give high values
Procedure, shortened: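 Steps: yeast strain treated with compound; growth recorded; inhibition calculated relative to cultures given vehicle alone.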

[12] = NCI Yeast Anticancer Drug Screen. Data for the mlh1 strain (AID 171);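 further: 0% = growth of vehicle-treated control cultures of the same strain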; conditions: S. cerevisiae mlh1 strain growth inhibition, hits give high values
Procedure, shortened: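 Yeast screen: mutant strain plus compound, growth scored against vehicle control wells.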

[13] = NCI Yeast Anticancer Drug Screen. Data for the sgs1 strain (AID 173);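 further: 0% = growth of vehicle-only control cultures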; conditions: S. cerevisiae sgs1 mutant, hits give high values
Procedure, shortened: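 Inhibition of yeast growth served as the measure. The mutant strain was treated with each compound, and growth was normalised to cultures receiving vehicle alone.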

[14] = NCI Yeast Anticancer Drug Screen. Data for the mlh1 rad18 strain (AID 175); conditions: S. cerevisiae mlh1 rad18 strain growth inhibition, hits give high values
Procedure, shortened: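 Compound-treated yeast growth, normalised to vehicle controls. Strain bears defined DNA repair mutations.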

[15] = NCI Yeast Anticancer Drug Screen. Data for the rad18 strain (AID 177); conditions: S. cerevisiae rad18 mutant growth inhibition, hits give high values
Procedure, shortened: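 Inhibition values reflect reduced yeast growth compared with vehicle-treated controls, using a strain engineered with a DNA damage repair defect.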

[16] = at 5.0 µM (retest, dose inferred, filed as 0.5)
[17] = at 50.0 µM (retest, dose inferred, filed as 5.0)

Measured: growth inhibition

COC(=O)c1ccc2c(c1)Cc1ccccc1-2
active: [4]; at 50.0 µM 72.5%
inactive: [1]; at 1.2 µM -1% | [1]; at 3.7 µM 5% | [1]; at 11.0 µM 11% | [1]; at 33.0 µM 19% | [1]; at 100.0 µM 28% | [2]; at 1.2 µM -3% | [2]; at 3.7 µM -5% | [2]; at 11.0 µM -3% | [2]; at 33.0 µM -2% | [2]; at 100.0 µM -2% | [3]; at 1.2 µM 2% | [3]; at 3.7 µM 10% | [3]; at 11.0 µM 25% | [3]; at 33.0 µM 39% | [3]; at 100.0 µM 43% | [4]; at 1.2 µM 2% | [4]; at 3.7 µM 10% | [4]; [16] 0% | [4]; at 11.0 µM 13% | [4]; at 33.0 µM 12% | [4]; [17] -11% | [4]; at 100.0 µM 32% | [5]; at 1.2 µM -4% | [5]; at 3.7 µM 1% | [5]; [16] -12% | [5]; at 11.0 µM -12% | [5]; at 33.0 µM -3% | [5]; [17] -4% | [5]; at 50.0 µM 39% | [5]; at 100.0 µM 1% | [6]; at 1.2 µM -3% | [6]; at 3.7 µM -6% | [6]; at 11.0 µM -4% | [6]; at 33.0 µM -3% | [6]; at 100.0 µM -6% | [7]; [16] -5% | [7]; [17] -4% | [7]; at 50.0 µM 46.9% | [8]; at 1.2 µM -1% | [8]; at 3.7 µM 0% | [8]; at 11.0 µM -4% | [8]; at 33.0 µM -3% | [8]; at 100.0 µM -11% | [9]; [16] 35% | [9]; [17] 0% | [9]; at 50.0 µM 29.4% | [10]; at 1.2 µM -7% | [10]; at 3.7 µM -7% | [10]; [16] 0% | [10]; at 11.0 µM 3% | [10]; at 33.0 µM 3% | [10]; [17] -1% | [10]; at 50.0 µM 41.2% | [10]; at 100.0 µM 19% | [11]; at 1.2 µM -3% | [11]; at 3.7 µM -2% | [11]; at 11.0 µM -4% | [11]; at 33.0 µM 3% | [11]; at 100.0 µM 28% | [12]; at 1.2 µM -3% | [12]; at 3.7 µM 9% | [12]; at 11.0 µM 2% | [12]; at 33.0 µM -11% | [12]; at 100.0 µM 8% | [13]; at 1.2 µM -3% | [13]; at 3.7 µM -4% | [13]; at 11.0 µM -1% | [13]; at 33.0 µM 3% | [13]; at 100.0 µM 17% | [14]; [16] -2% | [14]; [17] 6% | [14]; at 50.0 µM 45.6% | [15]; at 1.2 µM -1% | [15]; at 3.7 µM 1% | [15]; at 11.0 µM 6% | [15]; at 33.0 µM 4% | [15]; at 100.0 µM 9%
